Bioassay records deposited in PubChem by National Center for Advancing Translational Sciences (NCATS).
DRD3 antagonist: blocks the human D3 dopamine receptor. P35462. D3R cells, DiscoveRx beta-arrestin luminescence, antagonist mode; active compounds read low. max response, negative = inhibition, %. actives 2.5% (n = 360,000); in the data active means max response below about -50%; inconclusive means no clear call, values can overlap the other calls; further: on the % scale 0 is the no-effect control and ±100 the full control effect
Target sequence (P35462 whole entry, looked up): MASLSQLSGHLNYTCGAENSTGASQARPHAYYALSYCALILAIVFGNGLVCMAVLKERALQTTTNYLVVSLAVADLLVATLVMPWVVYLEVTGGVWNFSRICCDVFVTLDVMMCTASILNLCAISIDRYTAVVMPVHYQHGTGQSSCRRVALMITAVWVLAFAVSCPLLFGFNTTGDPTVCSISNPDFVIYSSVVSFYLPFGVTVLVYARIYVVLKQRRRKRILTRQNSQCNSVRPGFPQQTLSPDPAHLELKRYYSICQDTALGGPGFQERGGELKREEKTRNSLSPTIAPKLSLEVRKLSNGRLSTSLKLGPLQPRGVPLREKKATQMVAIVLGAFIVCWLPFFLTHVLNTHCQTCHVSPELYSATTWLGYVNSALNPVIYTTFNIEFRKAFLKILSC
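Cells expressing the human receptor were seeded at 1500 cells/well, incubated overnight at 37 degrees C in 5% CO2, then exposed to library compounds with dopamine controls for 90 minutes at 37 degrees C before luminescent detection.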
GLP1R ag: activates the human GLP-1 receptor; Potency, µM (highest dose often 45.6 µM), without a hit: at the top dose activation, usual class: activators; actives 0.007% (n = 380,000); HEK293 GLP-1R CRE-luciferase, luminescence, 4-6 h; cells express a hypersensitive GLP-1R form; further: potency means the concentration at half of the fitted maximal effect; % of control where 0% means no effect
D3 ag: agonists of human D3 dopamine receptor; max activation, %; actives 0.58% (n = 410,000); AID 652048; P35462; D3R DiscoveRx beta-arrestin cells, luminescence, 90 min; in the data active means max activation above about 30%; further: 0% is about no effect
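Agonist mode: compounds and dopamine controls were applied to plated cells for 90 min at 37 degrees C after an overnight attachment at 1500 cells/well. Luminescent read-out followed 30 - 60 minutes at room temperature with DiscoveRx detection reagent.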
GLP1R inv ag: acts as inverse agonist at human GLP-1 receptor; P43220; HEK293 GLP-1R CRE-luciferase, luminescence, 24 h; GLP-1R form is constitutively active; Potency, µM (doses to about 38.3 µM), inactives show at the highest dose activity change, negative = inhibition, most hits filed as inhibitors; actives 1.6% (n = 410,000); further: potency means the concentration at half of the fitted maximal effect; on the % scale 0 is the no-effect control and ±100 the full control effect; nearly all actives have a fitted effect of over 55% in size
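Cells are plated, allowed 12 hours at 37 deg C, then treated with compounds for 24 hr before luciferase detection reagent is added and luminescence is read after 12 min at room temperature. The HEK293 line carries constitutively active GLP-1R with a cAMP-responsive reporter.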
* marks the source's active call; other numbers are inactive results; ? = inconclusive; . = no result shown; ! = a repeat was not active. Compounds with a hit are over-represented: about 4.3% of the library has one in this group of screens. Unless noted, the call rests on the fitted dose curve; in most records, active means well fitted curve in the direction sought with a large enough effect; inconclusive means small, poorly fitted or top-dose-only effect, or another doubt; inactive means no such curve, though single readings can be large; an effect the other way counts as inactive or inconclusive.

SMILES | DRD3 antagonist | GLP1R ag | D3 ag | GLP1R inv ag
CCOCCCn1c(SCC(=O)Nc2ccccc2OC)nc2c(oc3ccccc32)c1=O | . | . | 6 | ?
COC(=O)c1ccc2nc(C)cc(Nc3ccccc3C)c2c1 | -10 | -2% | -6 | -14%
Oc1ccc(Cl)cc1C1=NNC(c2cccs2)C1 (configuration not stated) | -12 | 5% | -9 | ?
Cc1ccc(CCNC(=O)c2cc(S(=O)(=O)N3CCCC3)cn2C)cc1 | -145* | 11% | -1 | -16%
CCOC(=O)C1CCCN(C(=O)COc2ccc(C(=O)c3ccccc3)cc2)C1 (configuration not stated) | 6 | 9% | -3 | 1.6µM*
Oc1ccccc1N1CCN(c2ncnc3scc(-c4ccccc4)c23)CC1 | 106 | 14% | 39* | 11µM*
S=C(NCc1ccc2c(c1)OCO2)NC1CCN(Cc2ccccc2)CC1 | -60* | 12% | -20 | ?
COc1ccccc1CNc1nc(Nc2ccccc2-n2cccn2)c2sccc2n1 | 42 | 33% | 9 | 3.2µM*
O=C(CCN1CCCCC1)c1ccc2c(c1)OCO2 | -65* | -7% | -12 | -8%
CCc1cccc(C)c1NC(=S)N(CCN(C)C)C(C)c1ccco1 (configuration not stated) | 17 | -1% | 5 | ?
Cc1cccc(NC(=O)c2ccc(-n3cccn3)c([N+](=O)[O-])c2)c1 | -18 | 7% | -10 | -5%
COc1ccccc1NC(=O)CSc1n[nH]c(-c2ccccn2)n1 | 7 | 1% | 2 | 13%
O=C(NC1CCN(Cc2ccccc2)CC1)c1ccc2c(c1)OCCCO2 | -57* | 2% | -25 | -10%
CCOc1ccc(-n2ccnc(SCC(=O)NCc3cccc(OC)c3)c2=O)cc1 | -60* | 3% | -17 | ?
Cc1ccccc1C(=O)Nc1nnc(S(=O)(=O)N(C)Cc2ccc(Cl)cc2)s1 | . | . | 5 | -7%
Cc1ccc(CNC(=O)c2c(Nc3c(C)cccc3C)sc(C(=O)c3ccccc3)c2N)cc1 | . | . | 9 | 7.1µM*
CC(c1ccon1)N(C)C(=O)CCc1nnc(CCCCc2ccccc2)o1 (configuration not stated) | -3 | 6% | -6 | 5%
COc1ccc(NC(=O)CCN2CCC(C)CC2)cc1 | -76* | 4% | -6 | 6%
CCOc1ccc(NCc2nnc(SCc3ccc(Cl)cc3)n2-c2ccccc2)cc1 | -11 | -7% | -7 | 10µM*
Cc1cc(S(=O)(=O)Nc2cc3c(cc2Cl)n(C)c(=O)c(=O)n3C)ccc1F | . | . | -7 | -4%
C=CCc1cc(Cl)ccc1OCCCNC(C)CC (configuration not stated) | ? | 10% | -8 | ?
COC(=O)C1=NN(c2ccc(OC)cc2)C2C(=O)N(c3ccccc3OC)C(=O)C12 (configuration not stated) | -14 | -1% | -1 | 10%
Cc1cc(N/N=C/c2ccccc2O)nc(-c2ccccc2O)n1 | -131* | -2% | -1 | ?
CCCCOc1cccc(C2c3c(oc4ccccc4c3=O)C(=O)N2c2ccccn2)c1 (configuration not stated) | . | . | 9 | 12%
CCC(C)N(C)Cc1cccc(C2(O)CCN(S(=O)(=O)c3ccc(F)c(C)c3)CC2)c1 (configuration not stated) | -15 | 1% | -11 | 2.5µM*
SMILES | DRD3 antagonist | GLP1R ag | D3 ag | GLP1R inv ag
CCc1cccc(NC(=O)c2cc(S(=O)(=O)N3CCCCCC3)cn2C)c1 | . | -2% | -1 | 5%
COc1ccc(NC(=O)CCn2c(=O)c3cccn3c3ccccc32)cc1 | -24 | 4% | -19 | -2%
c1ccc(-c2ccccc2OCCCN2CCCC2)cc1 | -71* | -1% | -35 | ?
O=[N+]([O-])c1ccc(Cl)cc1NCc1cccnc1 | 8 | 22% | 6 | 5.6µM*
Cn1c(-c2ccc(F)cc2)cnc1NCc1ccc(C#N)cc1 | -73* | 5% | -1 | 0%
CCCN1C(=O)C(=O)c2cc(Cl)ccc21 | -74* | 12% | -35 | -20%
NC(=O)C1CCN(Cc2cccc(OCc3ccccc3)c2)CC1 | -22 | 1% | -9 | -22%
COc1cccc(N(C)C(=S)Oc2ccc3c(c2)CCCC3)n1 | . | 0% | 0 | .
CCCc1cc(=O)oc2c3c(cc(OCC(=O)NCCN4CCOCC4)c12)OC(C)(C)CC3 | -56* | 21% | -48 | 15%
CCc1c(C)sc(NC(=O)c2cccs2)c1C(=O)OC(C)C | -54* | -6% | 3 | -9%
CC(=Nc1ccc(C)cc1C)c1sc2ccccc2c1O | -3 | -10% | -5 | ?
CCCCn1c(-c2cccc(Br)c2)nc2cc3[nH]c(=O)c(C(C)C)nc3cc21 | 39 | 9% | 63* | -27%
Cc1ccc(-n2ncc3c2CCCC3NC(=O)c2ocnc2C)cc1C (configuration not stated) | 2 | 1% | 21 | -14%
COc1ccc(NC(=O)C2CCC(CNc3c(N4CCC(C)CC4)c(=O)c3=O)CC2)cc1OC (configuration not stated) | -105*! | 9% | 2 | -2%
COc1ccc(CCNC(=O)C2CCCN(S(=O)(=O)c3ccc4c(c3)oc(=O)n4C)C2)cc1OC (configuration not stated) | . | 2% | 10 | 2%
Cc1nnc(NC(=O)CSc2nccn2Cc2ccc(Cl)cc2)s1 | . | . | 3 | 20%
O=[N+]([O-])c1ccc(Cl)cc1CN1CCCCCC1 | -4 | 7% | -13 | -11%
Cc1ccc(C(=O)Nc2cccc(C(=O)NCc3ccccc3)c2)o1 | -6 | -18% | -15 | ?
CCOC(=O)c1cccc(NC(=O)c2cc(S(=O)(=O)N3CCCC3)cn2C)c1 | . | . | -1 | 0%
O=C1CCC/C=C\C[C@H](CC(=O)N(CCO)Cc2ccccc2)C(=O)N2CCC[C@@H]2CO1 | 9 | 4% | 7 | 4%
Cc1ccc(/C=C/c2onc(C)c2S(=O)(=O)N2CCC(C(=O)N3CCN(C)CC3)CC2)cc1 | -20 | 6% | -12 | 6.3µM*
CSc1nc(-c2ccccc2)c(-c2ccccc2)[nH]1 | ? | -9% | -4 | -4%
O=C1CC(N2CCN(C/C=C/c3ccccc3)CC2)C(=O)N1Cc1cccs1 (configuration not stated) | -63* | 2% | -8 | -14%
